The full ranking holds about 33,000 sequences; the median of “E-score (-0.5 to 0.5)” is about -0.053, and the highest 2% start at about 0.37. Only a selection was taken, and the highest values are over-represented in it overall.
Target: Hap1 (UniProt P0CE41)
Assay: PBM E-score (8-mer binding enrichment) (E-score (-0.5 to 0.5)); higher = stronger / more preferred TF binding
Details: protein concentration: 200 nM; construct: GST-DNA-binding domain
Procedure, shortened: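 Detection of bound protein used fluorescent anti-GST, with scans normalised by masliner. The proteins were GST-tagged yeast transcription factors applied at about 100-200 nM to universal all-10-mer Agilent arrays made double-stranded by primer extension. Each ungapped eight-base word, pooled with its reverse complement, was scored with an E-score from the Universal PBM Analysis Suite.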

Chain of UniProt P0CE41 (P0CE41 whole entry): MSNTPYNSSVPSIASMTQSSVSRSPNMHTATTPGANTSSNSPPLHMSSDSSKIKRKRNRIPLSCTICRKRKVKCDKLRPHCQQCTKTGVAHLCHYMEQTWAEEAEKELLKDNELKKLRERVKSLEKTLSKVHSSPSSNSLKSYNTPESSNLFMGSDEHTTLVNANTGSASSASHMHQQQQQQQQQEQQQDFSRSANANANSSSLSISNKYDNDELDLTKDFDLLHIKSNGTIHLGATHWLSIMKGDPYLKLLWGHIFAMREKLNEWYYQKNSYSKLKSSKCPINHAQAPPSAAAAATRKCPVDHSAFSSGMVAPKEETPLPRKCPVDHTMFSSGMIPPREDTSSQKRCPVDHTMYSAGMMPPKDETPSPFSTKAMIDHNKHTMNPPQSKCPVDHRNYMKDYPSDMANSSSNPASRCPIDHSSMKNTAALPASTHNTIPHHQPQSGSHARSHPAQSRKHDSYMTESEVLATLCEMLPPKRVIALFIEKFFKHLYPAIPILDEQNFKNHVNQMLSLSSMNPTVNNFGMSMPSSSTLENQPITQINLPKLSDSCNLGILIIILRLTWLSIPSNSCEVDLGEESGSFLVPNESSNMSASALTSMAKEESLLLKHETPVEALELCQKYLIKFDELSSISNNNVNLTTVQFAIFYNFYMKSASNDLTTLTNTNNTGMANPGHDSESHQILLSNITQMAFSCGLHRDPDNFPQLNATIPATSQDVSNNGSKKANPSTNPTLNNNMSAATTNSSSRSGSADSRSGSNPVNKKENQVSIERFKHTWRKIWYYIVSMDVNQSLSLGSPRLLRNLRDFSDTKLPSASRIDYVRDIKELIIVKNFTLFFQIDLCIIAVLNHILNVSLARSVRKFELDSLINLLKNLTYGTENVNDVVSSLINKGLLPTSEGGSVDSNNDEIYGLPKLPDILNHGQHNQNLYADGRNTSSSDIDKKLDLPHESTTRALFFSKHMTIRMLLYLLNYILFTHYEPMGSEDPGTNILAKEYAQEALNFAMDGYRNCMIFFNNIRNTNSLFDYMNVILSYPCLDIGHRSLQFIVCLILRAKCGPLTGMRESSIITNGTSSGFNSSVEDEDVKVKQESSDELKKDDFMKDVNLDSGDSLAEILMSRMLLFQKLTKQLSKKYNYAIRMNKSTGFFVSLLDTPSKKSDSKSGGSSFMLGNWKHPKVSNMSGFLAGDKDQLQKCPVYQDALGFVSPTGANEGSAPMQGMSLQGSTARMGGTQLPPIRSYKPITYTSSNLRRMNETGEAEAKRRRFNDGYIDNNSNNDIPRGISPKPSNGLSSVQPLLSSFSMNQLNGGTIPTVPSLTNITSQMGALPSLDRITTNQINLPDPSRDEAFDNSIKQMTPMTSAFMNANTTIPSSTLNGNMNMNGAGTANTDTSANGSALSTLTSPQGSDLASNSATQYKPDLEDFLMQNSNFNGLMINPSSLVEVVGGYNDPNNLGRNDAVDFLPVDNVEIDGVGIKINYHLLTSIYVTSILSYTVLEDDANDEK

| Sequence | PBM E-score |
| --- | --- |
| CCCGGAAG | 0.358 |
| CACTCCGC | 0.156 |
| CCGGGACA | 0.299 |
| AATCAAAG | -0.129 |
| AACCGGTA | 0.331 |
| AATAGCAT | -0.0964 |
| ACCTTGCC | -0.132 |
| TAAGCCGA | 0.382 |
| CTAGCAGA | -0.242 |
| GACCTCTC | 0.0308 |
| GACCGACC | 0.266 |
| ACGCCTCC | 0.00213 |
| ACGAAATC | 0.0404 |
| CCCCCGGA | 0.305 |
| CCCGACCG | 0.379 |
| ACCTCGCT | 0.0563 |
| ACGGCTGG | 0.00715 |
| CTTTCAGC | 0.0716 |
| ATTTTGGA | 0.147 |
| CATCTCCG | 0.435 |
| AGCCGATC | 0.245 |
| ACCTCCGA | 0.391 |
| GTACCGAA | 0.0413 |

| Sequence | PBM E-score |
| --- | --- |
| AGGGGGAC | -0.213 |
| TAAAGGCA | -0.0704 |
| GAAAGGGA | -0.0702 |
| ACCGGCCT | 0.181 |
| CCGATTCG | 0.347 |
| CATCGGAG | 0.292 |
| CGCGCTTA | 0.209 |
| ATCCGGGG | 0.399 |
| TCTATGAA | -0.115 |
| ACGGCGAA | 0.0956 |
| ACCGACAG | 0.289 |
| CCTCCGCA | 0.173 |
| ATGTGGAC | -0.149 |
| GTTTCCGA | 0.379 |
| CCCTCGGA | 0.373 |
| CCCGCCGA | 0.323 |
| ATCATTCG | 0.0233 |
| ATCACCGG | 0.382 |
| CAACAGAA | -0.227 |
| GAGCCGGA | 0.379 |
| AAGGCAAA | -0.28 |
| CGGGTATA | 0.435 |
| ACGGTAAG | 0.067 |

| Sequence | PBM E-score |
| --- | --- |
| AAAACCGC | 0.109 |
| ATCGGAAA | 0.426 |
| AGGACACA | -0.0409 |
| AACGGTCG | 0.23 |
| ACTCAGGA | -0.123 |
| AGATCACG | -0.113 |
| ATAACCAA | -0.182 |
| GATCAGCC | -0.11 |
| CGGCCTTA | 0.439 |
| GGCCGGGA | 0.336 |
| CAGGACAG | -0.195 |
| CGGCAATC | 0.284 |
| CTCCGGGA | 0.392 |
| ACCGGCGG | 0.418 |
| CAGACCGA | 0.278 |
| CCCTCCGA | 0.253 |
| CACCATCG | -0.192 |
| ACGTTATC | 0.17 |
| GGGTCATA | -0.00686 |
| AAATCGGG | 0.246 |
| ATGCCAGG | -0.127 |
| GGGGTATA | 0.103 |
| GGGCCCGA | 0.317 |

| Sequence | PBM E-score |
| --- | --- |
| ACGAGAAA | -0.00338 |
| AGGGGCGG | 0.235 |
| AGCCGATG | 0.233 |
| ATCGGAGG | 0.227 |
| AATCCTAT | 0.204 |
| ATTGTCCG | 0.396 |
| CGCGGATA | 0.309 |
| CGGATGTC | 0.35 |
| ACCGGACC | 0.397 |
| GGATTTAC | 0.415 |
| CGTTTACA | -0.145 |
| AAGTCGGG | 0.153 |
| ATTGAACC | -0.0801 |
| CACTCGGG | 0.159 |
| CTCGGAAC | 0.31 |
| GCCGGGGA | 0.392 |
| ATAGCCTA | -0.189 |
| AGTGGAAG | 0.0152 |
| ACCGATCT | 0.274 |
| CGACCAAC | -0.0313 |
| GGTCCGAA | 0.434 |
| TCGAGAAA | -0.271 |
| GGATATAA | 0.382 |

| Sequence | PBM E-score |
| --- | --- |
| CAGTTTCA | -0.241 |
| ATTTCCCA | -0.131 |
| ACGTCCGG | 0.411 |
| CGACACGA | 0.0811 |
| TACTGGGA | -0.0481 |
| CGCTCGTA | 0.0559 |
| ACACCGGC | 0.341 |
| AGAGTAAT | 0.076 |
| GCCGGCCA | 0.284 |
| TGCAGACA | -0.233 |
| AAAGAAGA | -0.0993 |
| CAAGCCGG | 0.292 |
| CGCCGGAA | 0.357 |
| AGAGGAAT | -0.205 |
| CGCCCGTA | 0.142 |
| CCTCGGAC | 0.39 |
| AGCCCGCC | 0.184 |
| ACCCCCGA | 0.371 |
| CCGGGACG | 0.199 |
| AGTCCCGG | 0.322 |
| AATATCCA | 0.0415 |
| GCACGATA | 0.0171 |
| CAAACGGA | 0.324 |

| Sequence | PBM E-score |
| --- | --- |
| CAGCTTCC | 0.00993 |
| CCAGCGTC | 0.0197 |
| CATCCGCC | 0.244 |
| AGGAGGAA | -0.218 |
| GGTCGGAC | 0.342 |
| TGCGGACA | 0.22 |
| CTGCAGAC | -0.128 |
| CAACGCCG | 0.264 |
| CACTCGGC | 0.374 |
| ACTGAAGG | -0.129 |
| AGGGATAC | -0.181 |
| GAGTGTGA | -0.176 |
| GCCGGATA | 0.426 |
| AGCGGTCG | 0.123 |
| ATTCCGTA | 0.259 |
| CGAGGGCA | -0.00305 |
| CCGATATC | 0.458 |
| ATCCGCAC | 0.21 |
| CTGGTGAC | -0.288 |
| AATGTCCT | -0.144 |
| ACCCCGAA | 0.377 |
| AGGATATA | 0.0407 |
| ATACTGAG | -0.143 |

| Sequence | PBM E-score |
| --- | --- |
| GCGGCTCA | 0.073 |
| AACTCCGA | 0.474 |
| ACGGTATA | 0.0727 |
| TGGCCGAA | 0.261 |
| ATTTTCGC | 0.0139 |
| ACTCGGAT | 0.311 |
| CTCCGAAG | 0.401 |
| CTCAGCTA | -0.214 |
| CGGGGGTA | 0.425 |
| CCCCGCAA | 0.258 |
| ACCCCCGC | 0.217 |
| CATCTCCA | -0.0795 |
| AACTCCGC | 0.389 |
| GGAATCAC | 0.196 |
| AATCCCTG | -0.18 |
| AGCTCGGA | 0.325 |
| CGACGTAG | -0.0488 |
| CCGGATTA | 0.383 |
| GAGCGCGA | 0.0945 |
| CATTTCCC | 0.162 |
| GGGCGGAA | 0.267 |
| ACTCCGTC | 0.3 |
| ACAGCGCG | 0.0018 |

| Sequence | PBM E-score |
| --- | --- |
| ATACCTTA | -0.0965 |
| GGTTAGCA | -0.0201 |
| ACGAGAGC | -0.0925 |
| CCTGGTCC | 0.138 |
| CCCGGAGA | 0.428 |
| CTACGGAA | 0.17 |
| CGGGGACG | 0.163 |
| AGTGCCAT | -0.0559 |
| TCTCAGCA | -0.326 |
| AACAAAGT | 0.00728 |
| GACCAACA | 0.0331 |
| CGCCCGCA | 0.189 |
| ACGTCCGC | 0.357 |
| AACACCGG | 0.409 |
| CGTCCGTA | 0.309 |
| ACTGCTAG | -0.267 |
| GGTTCCAA | 0.14 |
| AAGCCGAT | 0.399 |
| CACGTCGA | -0.183 |
| GCCGCCGA | 0.26 |
| GGGGGGTA | 0.047 |

— the supplement of paper PMC3334620
